What all share (assay): NCI-60 one-dose screen, 48 h (100 = growth as untreated, 0 = no growth, -100 = all killed)
Holding throughout (conditions): 10 µM unless noted

The subject of assay [1] is T-47D breast.
For assay [2], the system named is BT-549 breast.
The subject of assay [3] is SW-620 colon.
In assay [4] the test system is MCF7 breast.
Assay [5] relates to HCT-116 colon.
In assay [6] the test system is KM12 colon.
Assay [7] has as its system HCC-2998 colon.

This is part of a sample that, as a whole, favours compounds with a hit. Of some 83,000 tested, about 20% had one in any assay.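 Cells were grown in 96-well plates and exposed to the test compound at a single concentration for 48 hours; results are reported as percent growth, with values below 10 considered active.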 Values without a mark were called inactive. Activity calls are given as the source filed them.

For the molecule `CN(C)CCN1C(=O)c2cccc3c(/C=C/CN4C(=O)c5cccc6cccc(c56)C4=O)ccc(c23)C1=O`, the growth in assay [1] was 97.6%; in assay [2], 97%; in assay [3], 11.9%; in assay [4], -71.6% (active); in assay [5], 9.57% (active); in assay [6] it was -79.4% (active).
`C#CCOc1cccc(-c2ncnc3cc(NC(=O)C=C)ccc23)c1`: the growth was 37.6% in assay [1]; 43.5% in assay [2]; 21.4% in assay [3]; 13.5% in assay [4]; 27.2% in assay [5]; 91.5% in assay [7]. The growth in assay [6] is 31.1%.
`Cc1ccc(-c2nc(N3CCNCC3)c3oc(-c4ccc(C)cc4)nc3n2)cc1`: the growth was 37.3% in assay [1]; 83.4% in assay [2]; -69.3% (active) in assay [3]; -73.1% (active) in assay [4]; -39.4% (active) in assay [5]; 65.5% in assay [7]. Also, the growth in assay [6] is -81.9% (active).
Take `Nc1nc(NC(=O)Nc2ccc(C(=O)O)cc2)nn1-c1ccc(S(N)(=O)=O)cc1`: the growth in assay [1] is 102%; in assay [2] it was 91.3%; in assay [3], 87.7%; in assay [4], 98.7%; in assay [5], 95.4%.
Regarding `CCNc1ccc(-c2nc3ccccc3n3cccc23)cc1`, the growth is 55.1% in assay [1]; 90.4% in assay [2]; 92.5% in assay [3]; 34.4% in assay [4]; 88.9% in assay [5]; 92.4% in assay [7].
For the molecule `N#C/C(=C\c1ccc([N+](=O)[O-])cc1)n1nnc2cc(F)c(F)cc21`, the growth in assay [1] was -15.2% (active); in assay [2] it was 77.6%; in assay [3], -18.5% (active); in assay [4], 21.8%; in assay [5], -46.4% (active); in assay [7] it was -56.2% (active).
With `O=C(Cc1ccc(NC(=O)c2cccc(Cl)c2)cc1)NCc1ccccc1`, the growth in assay [1] is 54.2%; in assay [2] it was 61%; in assay [3] it was 25.3%; in assay [5], 25.3%; in assay [7], 73.3%; in assay [6] it was 24.8%.
In the case of `O=C(N=Nc1c(O)[nH]c2ccccc12)Nc1ccc(F)cc1`, the growth was 66.2% in assay [1]; 89.6% in assay [2]; 89.4% in assay [3]; 71.3% in assay [4]; 82% in assay [5]; 100% in assay [7]. Also, in assay [6], the growth was 85.5%.
As to `CC(=O)c1sc2sc(C(C)=O)c(C)c2c1C`, the growth is 89% in assay [1]; 105% in assay [2]; 102% in assay [3]; 73.1% in assay [4]; 83.1% in assay [5]; 102% in assay [7]. The growth in assay [6] is 107%.
Regarding `COc1ccc(-c2n[nH]c(=O)c3nc(NC(=S)Nc4ccc(Oc5ccccc5)cc4)sc23)cc1`, the growth is 81.9% in assay [1]; 108% in assay [2]; 96.8% in assay [3]; 96.8% in assay [4]; 91.1% in assay [5]; 105% in assay [7]. The growth in assay [6] was 93.8%.
Regarding `CC1(C)N=C(N)N=C(N)N1c1ccc(CCCCc2ccccc2)c(Cl)c1`, the growth in assay [1] was 15.8%; in assay [2] it was -16% (active); in assay [3], 20.5%; in assay [5], 13.9%; in assay [7] it was -43.9% (active); in assay [6] it was -79.7% (active).
For the molecule `NC(=O)c1cnc(Nc2cccc(N)c2)nc1NCCCNC(=O)C1CCC1`, the growth in assay [1] is 106%; in assay [2], 26.7%; in assay [3], 86.8%; in assay [4] it was 74.7%; in assay [5], 65.5%; in assay [7], 103%. For the same molecule, in assay [6], the growth was 74.8%.
In the case of `CN(C)c1ccc(/C=C(\C#N)c2cc3ccccc3[nH]2)cc1`, the growth in assay [1] was 36.1%; in assay [2], 42.4%; in assay [3], 13.2%; in assay [4], 19.9%; in assay [5] it was 11.5%; in assay [7], 45.5%. Besides, the growth in assay [6] is 24.9%.
In the case of `CCN1C(=O)N(CC)C2C1NN=c1s/c(=C3\C(=O)N(CC(C)C)c4ccccc43)c(=O)n12` (stereo unspecified), the growth is 73.8% in assay [1]; 17.5% in assay [2]; 33.9% in assay [3]; 15.1% in assay [4]; 11.9% in assay [5]; 13.8% in assay [7]. For the same molecule, the growth in assay [6] is 20.9%.
As to `Nc1nc(N)c(N=Nc2ccccc2)c(-c2ccccc2)n1`, the growth in assay [1] is 10.2%; in assay [2], 47%; in assay [3] it was 86.3%; in assay [4] it was 19.4%; in assay [5], 69.7%; in assay [7], 76.4%. The growth in assay [6] was 33.4%.
In the case of `CN1C(=O)/C(=C/c2ccc(C(=O)Nc3ncc(Cc4cccc(Cl)c4)s3)cc2)SC1=S`, the growth in assay [1] is 42.7%; in assay [2] it was 57%; in assay [3] it was 37.4%; in assay [4], 46%; in assay [5] it was 47.5%; in assay [7] it was 59.2%. In assay [6], the growth is 33.5%.
Regarding `C=C(CNCCO)[C@@H]1CC[C@]2(CO)CC[C@]3(C)[C@H](CC[C@@H]4[C@@]5(C)CCC(N)C(C)(C)[C@@H]5CC[C@]43C)[C@@H]12` (stereo partly specified), the growth in assay [1] is -47.7% (active); in assay [2] it was 65%; in assay [3], 7.71% (active); in assay [4], -29.9% (active); in assay [5], 7.75% (active); in assay [7] it was -37.2% (active).
With `O=C(CCCCCCN1CC(=O)N2[C@H](c3ccc(Br)cc3)c3[nH]c4ccccc4c3C[C@@H]2C1=O)NO`, the growth in assay [1] is 9.61% (active); in assay [2] it was 55.1%; in assay [3], 20.4%; in assay [4], 28.4%; in assay [5], 14.8%; in assay [7] it was 67.5%.
`Cn1cc(-c2csc(-c3cn(CCCN4CCOCC4)c4ccccc34)n2)c2cccnc21`: the growth in assay [1] was 62.1%; in assay [2], 88.7%; in assay [3], 94.6%; in assay [5] it was 84.4%; in assay [7], 92.9%; in assay [6], 85.4%.
On to `CCCC(CC)(C(=O)Nc1ccc2nc(C)cc(N)c2c1)C(=O)Nc1ccc2nc(C)cc(N)c2c1`, for which the growth in assay [1] is 106%; in assay [2], 101%; in assay [3] it was 112%; in assay [4], 102%; in assay [5] it was 85.2%; in assay [7], 111%. The growth in assay [6] was 109%.
`C#CC#CC#CC#CC#CC#CC#CC#CCC1OC[C@H](COC(=O)O[C@@H](C(=O)O[C@H]2C[C@@]3(O)[C@@H](OC(=O)c4ccccc4)[C@@H]4[C@]5(OC(C)=O)CO[C@@H]5C[C@H](O)[C@@]4(C)C(=O)[C@H](OC(C)=O)C(=C2C)C3(C)C)[C@@H](NC(=O)c2ccccc2)c2ccccc2)O1` (stereo partly specified): the growth in assay [1] was 41.3%; in assay [2] it was 26.4%; in assay [3], 27.7%; in assay [4] it was 25%; in assay [5] it was 14.2%.
Take `CCOC(=O)c1ccccc1-c1c2ccc(=[N+](C)C)cc-2oc2cc(N(C)C)ccc12`: the growth in assay [1] was 6.72% (active); in assay [2], -10.1% (active); in assay [3] it was 15%; in assay [4] it was 3.95% (active); in assay [5] it was 4.32% (active); in assay [7] it was 96.9%. The growth in assay [6] is 7.32% (active).
For `Cc1ccc(-c2nc(SCc3nc4cc(Cl)c(Cl)cc4[nH]3)[nH]c(=O)c2C#N)cc1`, the growth was 85.4% in assay [1]; 92.5% in assay [2]; 109% in assay [3]; 101% in assay [4]; 93.1% in assay [5]; 110% in assay [7].
For `CSC(SC)=C(C#N)c1nc2ccccc2s1`, the growth in assay [1] is 33.2%; in assay [2] it was 13.1%; in assay [3], 81.5%; in assay [4], 47.3%; in assay [5] it was 14.2%; in assay [7], 82.2%. In addition, the growth in assay [6] was 58.3%.
As to `O=C(C1CCCCC1)[C@@H]1[C@]2(C(=O)NC3CCCCC32)[C@@H]2CCCN2[C@@]12C(=O)NC1CCC(Cl)CC12` (stereo partly specified), the growth in assay [1] was -69% [100 µM] (active); in assay [2] it was -91.6% [100 µM] (active); in assay [3] it was -89.6% [100 µM] (active); in assay [4], -51.4% [100 µM] (active); in assay [7], -84.8% [100 µM] (active); in assay [6] it was -86% [100 µM] (active).
With `O=C(Nc1ccccc1[N+](=O)[O-])c1ccc(Cl)c(Cl)c1`, the growth in assay [1] is 54.9%; in assay [2] it was 85.6%; in assay [3], 97.9%; in assay [4], 52%; in assay [5], 95%; in assay [7], 110%. Further, the growth in assay [6] was 96.8%.
As for `C=C1C(=O)O[C@H]2[C@H]1CC/C(COC(=O)c1cc3cc(Cl)ccc3[nH]1)=C\CC[C@@]1(C)O[C@@H]21`, the growth was -68.2% (active) in assay [1]; -47.4% (active) in assay [2]; -53.1% (active) in assay [3]; -71.7% (active) in assay [4]; -70.4% (active) in assay [5]; -70.5% (active) in assay [7]. For the same molecule, the growth in assay [6] was -59.8% (active).
`NC(=O)c1cccc([C@@H]2O[C@H](CO)[C@@H](O)[C@H]2O)c1`: the growth in assay [1] is 85.7%; in assay [2], 90.9%; in assay [3], 24%; in assay [4], 61.8%; in assay [5], 72.7%; in assay [6], 34.7%.
As to `O=C(/C=C/c1cccc(Cl)c1Cl)Nc1ncc(Cc2ccccc2Cl)s1`, the growth in assay [1] was 43.8%; in assay [2], 76.7%; in assay [3] it was 27%; in assay [4], 12.7%; in assay [5], 24.2%; in assay [7], 76.3%. Moreover, the growth in assay [6] is 28.8%.
Turning to `O=C(Nc1ccccc1N1CCCC1=O)c1oc2ccc(F)cc2c1-c1cnn(-c2ccccc2)c1`, the growth is 35.4% [50 µM] in assay [1]; 56.7% [50 µM] in assay [2]; 75.4% [50 µM] in assay [3]; 43.8% [50 µM] in assay [4]; 90.5% [50 µM] in assay [7]; 47.4% [50 µM] in assay [6].
Turning to `Cn1cc(-c2csc(-c3c[nH]c4ccc(F)cc34)n2)c2ccnc(Cl)c21`, the growth in assay [1] was 24.3%; in assay [2], 78.2%; in assay [3] it was 41.5%; in assay [4] it was 59.5%; in assay [5], 61.2%; in assay [7], 70.8%. Moreover, in assay [6], the growth is 55.1%.

The values above are taken from PubChem BioAssay (NCI).
